Experimental findings from PubChem BioAssay (NCI) are described below.

Several values for one entry are separate records, joined by “and”; a condition that tells them apart may be missing. Equal entries are not always repeated. Compounds without any hit were thinned out: in the full panel of roughly 83,000, 20% have a hit.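 Note: values are percent growth. 100 is the growth of untreated cells, values between 100 and 0 indicate rising inhibition; between -100 and 0 indicates cell death.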 A number with no mark means an inactive call. Activity calls are given as the source filed them. How the source made its calls: active means growth percent below 10; inactive means the rest.

This assay has as its system MDA-MB-468 breast. Put plainly: NCI-60 one-dose screen, 48 h (100 = growth as untreated, 0 = no growth, -100 = all killed). Particulars: 10 µM unless noted.
For the compound `Cc1ccc(S(=O)(=O)c2nc(-c3ccccc3)oc2SCC(N)=O)cc1`, the growth was 91.7%. Take `COc1ccc2nc(-c3ccc(-c4noc(-c5ccc(Cl)cc5)n4)cc3)[nH]c2c1`: the growth was 37.5%. In the case of `CCCCCC(=O)Oc1ccc(/C(=C(/C)Cc2ccc(OC)cc2)c2ccc(OCCCN(C)C)cc2)cc1` it was 56.4%; in that of `CCOC(=O)[C@]1(Br)CC[C@@]1(Br)C(=O)OCC`, 44.9%; in that of `C=CC(=O)N1CCN(c2cccc(Oc3nccc(Nc4nnc(-c5ccc(Br)cc5)s4)n3)c2)CC1`, 84.4%. For the compound `O=C(Nc1cc(Cl)ccc1O)c1ccccc1Nc1ccnc(C(F)(F)F)c1`, the growth was 12.7%. In the case of `Cc1ncn(-c2ccc(/C=N/Nc3ccnc4cc(Cl)ccc34)cc2)c1C`, the growth is -21.4% (active). In the case of `O=C(NO)c1ccc(CNc2cccc3nc(C4CC4)n(-c4ccccc4)c(=O)c23)cc1` it was 22.3%; in that of `O=C(NC(=S)Nc1cccc(NC(=S)NC(=O)c2ccccc2)c1)c1ccccc1`, 98.5%; in that of `C[C@H]1[C@H]2[C@H]3CC[C@@H]4[C@@]5(C)C/C(=C/c6ccco6)C(=O)C(C)(C)[C@@H]5CC[C@@]4(C)[C@]3(C)CC[C@]23CO[C@]1(C)[C@@H](C(=O)/C=C\c1ccco1)C3`, 76.3%.

On to `O=C1N/C(=C\c2ccccc2)c2ncccc21`, for which the growth was 96.2%. In the case of `COc1ccc(NC2=CC(=O)C(C)=C(C)C2=O)cc1` it was 57%. Regarding `C#Cc1cccc(Nc2ncnc3ccc(-c4cncc(NS(C)(=O)=O)c4)cc23)c1`, the growth is -40.3% (active). Regarding `COc1cc(C2N=C(NNc3ccccc3)NC(C)=C2C(C)=O)ccc1O` (configuration not stated), the growth was 93.3%. The result for `c1cc[c]([Bi]([c]2ccccc2)[c]2ccccc2)cc1` reads 84.7%; that for `Nc1nc(N)nc(NCc2ccccc2)n1`, 114%. The result for `CC[C@@H](C)/C=C(C)/C=C/C(O)=C1\C(=O)N[C@@H](Cc2ccc(OC(=O)[C@@](OC)(c3ccccc3)C(F)(F)F)cc2)C1=O` reads 110%; that for `CCOC(=O)c1ccc2c(c1)ncn2-c1ccc(NC(=O)Nc2cccc(C)c2)cc1`, 116%. In the case of `COc1ccc(C(=O)/C=C/Nc2cc(-c3ccccc3)nn2-c2ccccc2)cc1` it was 70.4%.

Regarding `CC(C)(C)n1cc(-c2ccnc(NCCNS(=O)(=O)c3cccc4ccccc34)c2)c(-c2cccc(O)c2)n1`, the growth was 46.2%.

Take `CN1CCN(Cc2ccc(NC(=O)c3cncc(C#Cc4cncc5ncccc45)c3)cc2C(F)(F)F)CC1`: the growth is 43.5%. Consider `COCCCNc1nc(NC(=O)c2cc(Br)cc(C(F)(F)F)c2)cc(-c2cccnc2)n1`, for which the growth was 82.8%.

As for `CC(=O)c1ccc(Nc2nc(SCC(C)C)nc(-c3ccccc3)c2C#N)cc1`, the growth is 73.7%. In the case of `COc1ccc2c(c1)CC[C@@H]1[C@@H]2CC[C@]2(C)[C@@H](O)C(=O)C[C@@H]12` it was 109%; in that of `Cc1cc(Nc2c3ccccc3nc3ccccc23)ccc1NS(C)(=O)=O`, 23.6%. The result for `COC(=O)CCC/C=C\C[C@H]1C=CC(=O)/C1=C/C[C@@H](O)CCc1cccc(C(F)(F)F)c1` reads -14.5% (active); that for `FC(F)(F)c1[nH]ncc1-c1nc2c(N3CCCCC3)cc3[nH]ncc3c2c2c1CCCC2`, -25.6% (active). Regarding `N#C/C(=C\c1ccc[nH]1)c1cc2ccccc2[nH]1`, the growth is -3.15% (active).

Take `CCCCNC(=O)Oc1ccc(/C(=C(\C)c2ccccc2)c2ccc(OCCN(CC)CC)cc2)cc1`: the growth was 70.3%.

For `Cc1cc(C(C)(C)C)cc(C)c1CC1=NCCN1`, the growth is 93.5%. In the case of `CC(=O)O[C@@H]1C(=O)N(c2cnccn2)[C@H]1c1ccccc1[N+](=O)[O-]` it was -4.17% (active). On to `N#Cc1c(NC(=O)c2cccc(C(F)(F)F)c2)sc2c1CCC(=O)C2`, for which the growth is -8.78% (active). `CN1CCN(c2ccc3nc(-c4[nH]ncc4Nc4ncnc5[nH]ccc45)[nH]c3c2)CC1`: the growth is -55.6% (active). For `COc1cc2nc3c(=O)n(-c4ccc(C#N)cc4)cnn3c(=O)c2cc1OC`, the growth was 97.4%.

For `O=c1oc2ccc(-c3ccc(F)cc3F)cc2c(=O)n1-c1cccc(C(F)(F)F)c1`, the growth is -12.8% (active) and -5.33% (active). As for `Clc1ccc(Nc2ncnc3c2sc2ncccc23)c(Cl)c1`, the growth is 22.2%. With `O=C(c1ccccc1)C1OC1c1ccc([N+](=O)[O-])cc1` (configuration not stated), the growth is 29.2%.
